PubChem BioAssay (NCI)
The panel holds about 83,000 compounds, 20% with a hit somewhere; the sample as a whole holds those more often.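 Single-concentration screen, 48 h exposure, 96-well plates. Endpoint: percent growth. Below 10 = active.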 Unmarked numbers belong to inactive results. Calls of active or inactive are those of the source.

Assays:
Experiment in all cases: NCI-60 one-dose screen, 48 h (100 = growth as untreated, 0 = no growth, -100 = all killed)
HT29 colon = conditions: 10 µM unless noted
SNB-75 CNS = conditions: 10 µM unless noted
U251 CNS = conditions: 10 µM unless noted
PC-3 prostate = conditions: 10 µM unless noted
SK-MEL-5 melanoma = conditions: 10 µM unless noted
UACC-62 melanoma = conditions: 10 µM unless noted
LOX IMVI melanoma = conditions: 10 µM unless noted
SK-MEL-28 melanoma = conditions: 10 µM
SK-MEL-2 melanoma = conditions: 10 µM unless noted
SNB-19 CNS = conditions: 10 µM unless noted

| Compound | growth (HT29 colon) | growth (SNB-75 CNS) | growth (U251 CNS) | growth (PC-3 prostate) | growth (SK-MEL-5 melanoma) | growth (UACC-62 melanoma) | growth (LOX IMVI melanoma) | growth (SK-MEL-28 melanoma) | growth (SK-MEL-2 melanoma) | growth (SNB-19 CNS) [%] |
| --- | --- | --- | --- | --- | --- | --- | --- | --- | --- | --- |
| O=C(c1ccccc1)N(C(=S)NCCc1ccc(Cl)cc1)c1ccccc1 | 101% | 118% | 87.6% | 83.3% | 98.3% | 96.9% | 68.2% | 113% | 99.9% | – |
| O=Nc1c(O)ccc2ccccc12.O=Nc1c(O)ccc2ccccc12.O=Nc1c([O-])ccc2ccccc12.[Fe+3] | 109% | 72.7% | – | 88.9% | – | 95.6% | 98.8% | 104% | 107% | 109 |
| Clc1ncccc1Nc1ccc2nnc(-c3ccncc3)n2n1 | 110% | 99.2% | 101% | 102% | 104% | 106% | 92.8% | 112% | 109% | – |
| O=C(NC(=S)Nc1cccc(NC(=S)NC(=O)c2ccccc2)c1)c1ccccc1 | 74.1% | -2.29% (active) | 60.1% | 61.3% | 80% | 67% | 71% | 55.3% | 66.1% | – |
| COc1ccc(Nc2nc(N/N=C/c3ccc(O)cc3)nc(Nc3ccc([N+](=O)[O-])cc3)n2)cc1 | 105% | 104% | 104% | 108% | 104% | 110% | 107% | 104% | 103% | – |
| CC[C@]1(O)C[C@@H]2CN(CCc3c([nH]c4ccccc34)[C@@](C(=O)OC)(c3cc4c(cc3OC)N(C)[C@H]3[C@@](O)(C(=O)OC)[C@H](OC(C)=O)[C@]5(CC)C=CCN6CC[C@]43[C@@H]65)C2)C1 | 8.06% (active) | 3.82% (active) | 16.6% | 20% | -54.6% (active) | 34.4% | 15.3% | 66% | 39.8% | – |
| CCOC(=O)CSc1c(-c2ccccc2)c2cc(Cl)ccc2[nH]c1=O | 105% | 94.1% | – | 91.9% | – | 92.6% | 84% | 109% | 114% | 108 |
| O=C(NC1CCCCC1)C(c1cccs1)N(CCc1ccccc1)C(=O)c1ccco1 (stereo unspecified) | 69.6% | 91.2% | 96.9% | 92.9% | 97.5% | 90.3% | 94.7% | 105% | 84% | – |
| COc1ccccc1N1C(=N)S/C(=C\c2ccc(OCc3ccccc3F)cc2)C1=O | 108% | 76% | 78.9% | 66.9% | 92.5% | 63.7% | 80.1% | 95% | 82.7% | – |
| COc1c2ccoc2c(/C=C/C=O)c2oc(-c3ccccc3)cc(=O)c12 | 87.1% | 95.2% | 16.3% | 37.9% | 48.6% | 83% | -41% (active) | 102% | 78.2% | – |
| O=C(NN1C(=O)CSC1c1ccc(Cl)cc1)c1[nH]c2ccc(F)cc2c1-c1ccccc1 (stereo unspecified) | 19.2% | 59.2% | 49.6% | 42.7% | 75% | 48.7% | 60.9% | 101% | 49.3% | – |
| O=C(Cc1ccccc1)NC(c1ccc(Cl)cc1)c1c(O)ccc2ccccc12 (stereo unspecified) | 12.8% | 40% | 1.3% (active) | 3.12% (active) | -49.5% (active) | 5.84% (active) | 10.4% | 36.6% | -3.92% (active) | – |
| O=C(O)c1cn(C2CC2)c2cc(N3CCN(C(=O)C[n+]4ccccc4)CC3)c(F)cc2c1=O | 109% | 97.2% | 92.4% | 106% | 101% | 105% | 98.1% | 112% | 96.5% | – |
| COc1cc(CNC(=O)Cc2ccccc2)ccc1OCc1cn(-c2ccc(F)cc2)nn1 | 111% | 91.7% | 97.3% | 98.5% | 89.1% | 85.3% | 99.6% | 103% | 101% | – |
| O=c1c(-c2nc3ccccc3[nH]2)cc2ccccc2n1Cc1cn(Cc2ccc(F)cc2)nn1 | 2.52% (active) | -19.2% (active) | 14.2% | 22% | 6.69% (active) | 17.2% | 12.8% | 45.1% | 36% | – |
| Cn1c(/C=C(\C#N)c2ccccc2)nc2c(N3CCOCC3)nc(Cl)nc21 | -54.6% (active) | -94.9% (active) | 3.21% (active) | -62.3% (active) | -53.8% (active) | -86.1% (active) | -87.9% (active) | -78.6% (active) | -34.4% (active) | – |
| CCOC(=O)c1sc(-c2ccc(OS(=O)(=O)c3cccs3)c(C=O)c2)nc1C | 1.93% (active) | 4.62% (active) | 2.52% (active) | 11.1% | -88.9% (active) | 2.43% (active) | -48.2% (active) | 27.4% | 28.6% | – |
| COc1cc2nc(NC3CCC3)nc(NC3CCN(C(C)C)CC3)c2cc1OC | 14.5% | 46.8% | 21.5% | 58.9% | 14.5% | 83.5% | 42.9% | 38.1% | 91.5% | – |
| FC(F)(F)c1cccc(Nc2nc3ccccc3nc2Nc2cccc(C(F)(F)F)c2)c1 | -53.7% (active) | -92.3% (active) | -34% (active) | 15.4% | -95.6% (active) | -62.6% (active) | -79.4% (active) | -85.5% (active) | -62.5% (active) | – |
| CN(O)c1nc(N(C)O)nc(N2CCOCC2)n1 | 23.7% | 29.2% | 31.5% | 58.9% | 34.2% | 29.1% | 25.4% | 61.1% | 62.6% | – |
| CCOC(=O)C(CC(=O)O)=C(C(=O)OCC)C(=O)OCC | 134% | 91.8% | – | – | – | 113% | 106% | 101% | 128% | 109 |
| COc1ccc(CSc2nnc(SCC(=O)Nc3ccc(Cl)cc3)s2)cc1 | 98.5% | 93.2% | – | 58.6% | – | 18.2% | 46.8% | 87.2% | 124% | 90.9 |
| O=NN(Cc1cccnc1)C(=O)NC1CCCCC1 | 103% | 84.7% | 97.4% | 98.7% | 102% | 110% | 103% | 104% | 119% | – |
| COc1cccc(/C=C/C(=O)c2c(C)nc3ccccc3c2/C=C/c2ccccc2)c1OC | 2.64% (active) | 9.19% (active) | 24% | 43.3% | 32.3% | 28.5% | -59.4% (active) | 44.8% | 32.3% | – |
| NC1(N2SC(S)=C3CCCC=C32)CCCCC1 | 97.1% | 91.7% | 101% | 109% | 104% | 104% | 94.7% | 114% | 111% | – |
| COc1ccc(C2Nc3nc(OC)n(C)c(=O)c3N=C3c4ccccc4C(=O)C32)cc1 (stereo unspecified) | 113% | 77.4% | 90.8% | 87.8% | 95% | 93.1% | 87.7% | 106% | 89.7% | – |
| CCN1C(=O)N(c2ccccc2)C2NN=c3s/c(=C4\C(=O)N(C(C)C)c5ccccc54)c(=O)n3C21 (stereo unspecified) | 9.74% (active) | – | 25.9% | – | – | 37.6% | 31.4% | 62.8% | 48.8% | 35.7 |
